In the library only some 3.3% were active in any assay of this set; here they are far more common.
rCAG binder – binders of r(CAG) RNA repeats, primary screen, biochemical, fluorescence; r(CAG) RNA repeat, TO-PRO-1 dye displacement fluorescence; inhibition, % at 3 µM; 370,000 compounds, 1.3% hits;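 active = inhibition above the plate cutoff, the mean of all test compounds on that plate plus 3 SD, cut at about 35% in these data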;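 also: 0% = DMSO alone and 100% = 100 µM mitoxantrone as full dye displacement; higher means more dye released from RNA so lower well fluorescence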
ABHD5 PLIN5 PPI – ABHD5-PLIN5 interaction inhibitors, primary screen, cell lysate, split luciferase complementation, luminescence; Perilipin-5 (Homo sapiens) + 1-acylglycerol-3-phosphate O-acyltransferase ABHD5 (Homo …; Split G. princeps luciferase complementation, 4 h; inhibition, % at 4 µM; 360,000 compounds, 0.78% hits; AID 602281, 2012;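 active = inhibition above the mean inhibition across every tested compound plus 3 SD, cut at about 22% in these data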;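 also: 0% = DMSO only wells and the 100% control is not disclosed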
PRMT1 FP inh – PRMT1 methyltransferase inhibitors, primary screen, biochemical, fluorescence polarization; recombinant PRMT1, activity-based probe fluorescence polarization; inhibition, % at 2.79 µM; 370,000 compounds, 1.3% hits; Protein arginine N-methyltransferase 1 (Homo sapiens), Q99873; AID 652257, 2013;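 active = inhibition above about 21% made by adding two undisclosed values, limit read from the data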
TLR4-MyD88 BLA – inhibitors of TLR4-MyD88 association in cells, primary screen, cell-based, HeLa CL3-4, BLA complementation, FRET ratio. Toll-like receptor 4 (Homo sapiens) + Myeloid differentiation primary response protein …. HeLa CL3-4 TLR4/MyD88 BLA complementation. inhibition, % at 8.4 µM. 200,000 compounds, 0.18% hits. AID 861, 2007; in the data active = inhibition above about 25%;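 also: 0% = vehicle and 100% = reference inhibitor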
NOD2 RIPK2 PPI – NOD2-RIPK2 binding disruptors in cells, primary screen, fluorescence, CHO cells, BLA complementation. Receptor-interacting serine/threonine-protein kinase 2 (Homo sapiens), O43353. CCF4 ratio. inhibition, % at 4.98 µM. 360,000 compounds, 0.38% hits; in the data active = inhibition above about 21%;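 also: 0% = vehicle only and 100% = reference blocker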
TLR9-MyD88 inh – inhibitors of TLR9-MyD88 association in cells, primary screen, cell-based, CHO, BLA complementation, fluorescence. Toll-like receptor 9 (Homo sapiens) + Myeloid differentiation primary response protein …. 340,000 compounds, 0.21% hits. CCF4 FRET ratio. AID 504734, 2011. inhibition, % at 4.98 µM;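 active = inhibition above the mean over all tested compounds plus 3 SD, cut at about 21% in these data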;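 also: 0% = DMSO only wells and 100% = clavulanate BLA inhibitor control wells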
Target sequence (Q99836 whole entry, looked up): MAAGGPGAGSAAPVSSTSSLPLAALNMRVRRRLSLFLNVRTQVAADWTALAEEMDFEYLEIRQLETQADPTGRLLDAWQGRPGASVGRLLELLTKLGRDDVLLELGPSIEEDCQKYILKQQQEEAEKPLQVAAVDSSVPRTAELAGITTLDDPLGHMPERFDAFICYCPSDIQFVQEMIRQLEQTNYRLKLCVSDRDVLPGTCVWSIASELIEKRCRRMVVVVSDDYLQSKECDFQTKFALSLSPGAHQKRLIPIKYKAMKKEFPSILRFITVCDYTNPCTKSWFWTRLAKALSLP
Target sequence (Q9NR96 whole entry, looked up): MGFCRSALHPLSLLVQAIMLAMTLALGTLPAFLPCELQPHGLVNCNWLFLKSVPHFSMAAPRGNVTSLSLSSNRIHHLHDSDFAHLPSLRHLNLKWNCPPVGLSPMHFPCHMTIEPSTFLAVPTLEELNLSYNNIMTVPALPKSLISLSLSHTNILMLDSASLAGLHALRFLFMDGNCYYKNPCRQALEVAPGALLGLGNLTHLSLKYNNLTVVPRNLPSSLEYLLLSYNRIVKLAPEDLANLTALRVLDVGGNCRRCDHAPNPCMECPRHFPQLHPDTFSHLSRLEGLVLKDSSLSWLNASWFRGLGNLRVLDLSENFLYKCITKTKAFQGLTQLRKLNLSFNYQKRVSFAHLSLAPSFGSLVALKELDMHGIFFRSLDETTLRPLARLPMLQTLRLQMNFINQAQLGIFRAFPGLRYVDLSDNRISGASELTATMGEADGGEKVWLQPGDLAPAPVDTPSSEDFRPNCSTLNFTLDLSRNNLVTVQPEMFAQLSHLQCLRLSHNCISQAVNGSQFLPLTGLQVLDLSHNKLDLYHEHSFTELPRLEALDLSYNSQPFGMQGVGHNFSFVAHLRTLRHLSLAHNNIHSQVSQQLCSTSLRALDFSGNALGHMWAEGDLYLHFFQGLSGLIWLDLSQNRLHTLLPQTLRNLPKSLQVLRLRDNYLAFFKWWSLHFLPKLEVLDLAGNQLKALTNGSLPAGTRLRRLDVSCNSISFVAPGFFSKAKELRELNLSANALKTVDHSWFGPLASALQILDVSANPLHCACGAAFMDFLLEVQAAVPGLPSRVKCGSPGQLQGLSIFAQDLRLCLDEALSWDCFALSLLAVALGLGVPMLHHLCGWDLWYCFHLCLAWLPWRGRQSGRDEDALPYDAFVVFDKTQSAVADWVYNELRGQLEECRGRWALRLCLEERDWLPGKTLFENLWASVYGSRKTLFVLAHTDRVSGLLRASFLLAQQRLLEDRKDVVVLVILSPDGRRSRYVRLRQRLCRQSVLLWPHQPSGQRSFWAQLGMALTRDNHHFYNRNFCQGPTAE
PRMT1 inh conf – PRMT1 methyltransferase inhibitors, confirmation, biochemical, fluorescence polarization, triplicate. shares compounds with PRMT1 FP inh. recombinant His-PRMT1, activity-based probe fluorescence polarization. inhibition, % at 2.79 µM. 3,300 compounds, 42% hits. AID 687036, 2013;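 active = mean inhibition across replicates above the hit cutoff derived for the earlier primary screen, cut at about 22% in these data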
Numbers without * were called inactive; x = no result given; + = active, no number.

SMILES | rCAG binder | ABHD5 PLIN5 PPI | PRMT1 FP inh | TLR4-MyD88 BLA | NOD2 RIPK2 PPI | TLR9-MyD88 inh | PRMT1 inh conf
CN(C)CCN(C(=O)c1ccco1)c1nc2cc3c(cc2s1)OCCO3 | 0 | 0 | -2 | x | -2 | -12 | x
Cc1ccc(CNC(=O)c2coc(=O)c3ccccc23)o1 | 13 | 8 | 32* | -12 | -15 | 5 | 10
CCN(c1ccc(NS(=O)(=O)c2cc(Cl)ccc2Cl)cc1)C(C)C | 14 | -9 | 32* | 10 | 1 | -11 | 12
CCOC(=O)C1=C(N)Oc2c(c(=O)[nH]c3ccccc23)C1c1ccccc1 (stereo not given) | 0 | -43 | 58* | -11 | -16 | -2 | 20
Cc1c(CC(=O)O)c(=O)oc2c(C)c(OCc3nn[nH]n3)ccc12 | -3 | -3 | 0 | x | 5 | 3 | x
N#C/C(=C\c1ccc2c(c1)OCO2)C(N)=S | 1 | -18 | 25* | x | -10 | x | 7
O=[N+]([O-])c1ccc(O)c(N=Cc2sc3ccccc3c2O)c1 | 9 | -5 | 66* | -2 | -4 | -7 | 45*
COc1ccc(OC)c(C2CC(=O)N3CN(c4ccccc4)CSC3=C2C#N)c1 (stereo not given) | 6 | -12 | 7 | 0 | -24 | -4 | x
COc1ccc(NC(=O)CN2CCc3ccccc3C2)c([N+](=O)[O-])c1 | -2 | -2 | 0 | x | 4 | 6 | x
NC1=NC(=O)C(CC(=O)NCc2ccccc2)S1 (stereo not given) | 1 | 7 | 17 | 4 | -6 | -3 | x
CCOC(=O)C[n+]1c(C)sc2ccc(OC)cc21 | x | -9 | x | -11 | -5 | 1 | x
Cc1cccc2cc(/C=N/NC(=O)c3ccccc3O)c(Cl)nc12 | 6 | 2 | -1 | 2 | -1 | -1 | x
COc1cc(OC)c2cc(C(=O)N[C@@H](Cc3ccccc3)C(=O)O)n(C)c2c1 | 17 | -12 | 4 | x | 7 | 9 | x
O=C1c2cccc3c(N4CCCCC4)ccc(c23)C(=O)N1CCO | -52 | 0 | 40* | 7 | 21 | 13 | 13
CC[C@]1(C(=O)OC)[C@H]2C(=O)N(Cc3ccccc3)C(=O)[C@H]2[C@H]2CN=C(SCC(=O)c3ccccc3)N21 | 3 | -12 | 54* | x | -12 | -9 | 58*
Cn1nc(C(=O)N2CCC(C(N)=O)CC2)c2c1-c1ccccc1SC2 | 3 | 3 | 1 | x | -5 | -9 | x
CCN(CC)S(=O)(=O)c1ccc(C(=O)NCc2n[nH]c(=S)n2-c2ccc(Cl)c(Cl)c2)cc1 | 27 | -13 | 28* | -2 | -1 | 8 | 2
S=C(NCCCN1CCOCC1)NCCCN1CCOCC1 | -2 | 3 | 40* | -11 | 1 | 3 | 58*
Cc1ccc(-c2cn3c(=S)[nH]nc3s2)cc1 | 6 | 0 | 26* | 13 | 0 | -2 | 1
Cc1ccc(/C=C2/C(=O)ON=C2c2ccccc2)o1 | 39* | 11 | 25* | x | -4 | -3 | 33*
CCOC(=O)c1c(N2C(=O)CC(Sc3ccccc3C(=O)O)C2=O)sc2c1CCCC2 (stereo not given) | 24 | 4 | 53* | -12 | 6 | -2 | 52*
CC(C)Cc1ccc(-c2cc3nc(NCCc4ccc(S(N)(=O)=O)cc4)ccn3n2)cc1 | 15 | 5 | 4 | x | 7 | x | x
O=[N+]([O-])c1ccc(/C=N/N=C/c2ccc([N+](=O)[O-])o2)o1 | 1 | 10 | -2 | 22 | 10 | 9 | x
CC(C)(C)NC(=O)C(c1ccncc1)n1c(=O)c(-c2ccccc2)nc2ccccc21 (stereo not given) | 2 | 10 | 1 | x | -5 | x | x
C#CCCc1cscc1/C=[N+](\[O-])c1ccc(C(=O)OCC)cc1 | 19 | -7 | 11 | x | -3 | 5 | x
SMILES | rCAG binder | ABHD5 PLIN5 PPI | PRMT1 FP inh | TLR4-MyD88 BLA | NOD2 RIPK2 PPI | TLR9-MyD88 inh | PRMT1 inh conf
Cc1ccc2c(c1)C1C=CCC1C(C(=O)O)N2 (stereo not given) | x | x | x | -7 | x | x | x
CCCCN=Cc1c(C)[nH]n(-c2ccccc2)c1=S | -2 | -14 | 26* | -19 | -3 | 0 | 3
O=C(Cn1cnc2nc3n(c2c1=O)CCC3)NCc1ccccc1 | 2 | -8 | 0 | -6 | 4 | 6 | x
Cc1ccccc1N1CCN(C(=O)c2ccccc2NC(=O)/C=C\C(=O)O)CC1 | 3 | 1 | 27* | -4 | 1 | -9 | 7
COc1ccc(C=Cc2ccc3ccccc3n2)c(OC)c1 | -22 | -8 | 147* | x | -3 | 2 | 7
COc1cc(/C=C/c2[nH]c(=O)[nH]c(=O)c2[N+](=O)[O-])ccc1OCCC(C)C | 4 | -1 | 3 | 0 | -3 | 8 | x
S=C(Nc1ccccn1)c1ccccn1 | -3 | -11 | 32* | -5 | -2 | 4 | 8
CN1CCN(NC(=O)CN2C(=O)S/C(=C\c3c(Cl)cccc3Cl)C2=O)CC1 | 2 | -2 | 26* | 7 | 2 | 3 | 8
CCOC(=O)c1ccc(NC(=O)CC2Sc3ncnn3C2=O)cc1 (stereo not given) | 8 | 8 | 55* | -2 | -4 | 8 | 69*
CCOC(=O)Cc1c(Sc2ccccc2)c2cc(C)ccc2n1C | 6 | -8 | 2 | 0 | -3 | -1 | x
CN(Cc1ccccc1)S(=O)(=O)c1nnc(NC(=O)c2ccc(F)cc2)s1 | 4 | -5 | 0 | x | -4 | -9 | x
COc1ccc(C2SCCN2C(=S)Nc2ccc(F)cc2)cc1 (stereo not given) | 0 | -23 | 58* | -18 | -9 | 3 | 2
Nn1c(SCC(=O)NC2CCCC2)nnc1C(F)(F)F | -1 | -7 | -2 | x | -7 | -3 | x
COc1ccc(NC(=O)C(OC(=O)CNC(=O)c2ccccc2)c2ccccc2)cc1F (stereo not given) | x | x | 0 | x | x | x | x
COc1ccc(CC(N)c2csc(NC(=O)Nc3cc(OC)ccc3OC)n2)cc1 (stereo not given) | 13 | -5 | 0 | x | -9 | x | x
COc1ccc(NC(=O)c2nc3ccccc3s2)cc1 | 0 | -2 | -2 | -1 | 0 | 3 | x
O=C1CC(N2CCOCC2)C(=O)N1Cc1ccc(N2CCCC2=O)cc1 (stereo not given) | 8 | -1 | 14 | 6 | -10 | 6 | x
COc1ccc(NCc2nnc(SCC(=O)Nc3cccc(C)c3)o2)cc1 | 18 | -15 | 37* | -5 | 6 | 0 | 29*
